Pol iota inh: qHTS for Inhibitors of Polymerase Iota; DNA polymerase iota (Homo sapiens), Q9UNA4; Pol iota fluorescent replication assay, 10 min; Potency, µM (highest dose often 115 µM), inactives show at the highest dose activity, negative = inhibition, usual class: inhibitors; hit rate 1% among 390,000; AID 588590, 2011
Target sequence (Q9UNA4 whole entry, looked up): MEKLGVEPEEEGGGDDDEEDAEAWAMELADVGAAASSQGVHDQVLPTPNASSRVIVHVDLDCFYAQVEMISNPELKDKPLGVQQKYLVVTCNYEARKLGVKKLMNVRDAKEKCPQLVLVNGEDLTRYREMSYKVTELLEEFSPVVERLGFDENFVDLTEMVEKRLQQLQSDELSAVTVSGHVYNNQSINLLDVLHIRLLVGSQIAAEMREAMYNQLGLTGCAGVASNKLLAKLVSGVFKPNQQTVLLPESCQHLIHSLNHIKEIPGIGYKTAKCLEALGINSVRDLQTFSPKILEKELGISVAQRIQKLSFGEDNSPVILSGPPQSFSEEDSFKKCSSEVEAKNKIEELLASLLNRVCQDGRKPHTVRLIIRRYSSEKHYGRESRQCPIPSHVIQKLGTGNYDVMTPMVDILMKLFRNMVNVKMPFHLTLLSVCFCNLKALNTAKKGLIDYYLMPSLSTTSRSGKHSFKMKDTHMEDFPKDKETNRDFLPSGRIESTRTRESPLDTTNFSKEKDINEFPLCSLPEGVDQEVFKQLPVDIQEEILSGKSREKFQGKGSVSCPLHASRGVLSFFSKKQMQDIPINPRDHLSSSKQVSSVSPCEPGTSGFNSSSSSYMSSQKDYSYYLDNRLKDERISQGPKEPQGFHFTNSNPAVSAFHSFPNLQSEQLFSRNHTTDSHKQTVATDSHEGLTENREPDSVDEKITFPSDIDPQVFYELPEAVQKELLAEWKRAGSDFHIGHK
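Pol iota at 10 nM preincubated 15 min with compounds at room temperature; reaction started with fluorescent substrate, 50 nM final. Fluorescence read kinetically at 0 and 10 min; buffer-only wells as negative control.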
Pol beta inh: qHTS Assay for Inhibitors of DNA Polymerase Beta. Pol beta primer extension/strand displacement, fluorescence kinetic. Potency, µM (doses to about 114 µM), inactives show at the top dose activity change, negative = inhibition, most hits filed as inhibitors. hit rate 1.3% among 340,000; further: on the % scale 0 is the no-effect control and ±100 the full control effect
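10 nM enzyme + cpd, 15 min RT; start with substrate 50 nM final; read 0 min and after 10 min RT. Corrected, normalized data; 4-parameter Hill curve fit.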
WRN inhibitor: qHTS for Inhibitors of WRN Helicase. Bifunctional 3'-5' exonuclease/ATP-dependent helicase WRN (Homo sapiens), Q14191. WRN helicase unwinding, fluorescent forked duplex, kinetic. Potency, µM (top dose mostly 114 µM), for the others: at the highest dose activity change, negative = inhibition, actives largely listed as inhibitors. hit rate 0.46% among 360,000; further: on the % scale 0 is the no-effect control and ±100 the full control effect; nearly all actives have a fitted effect of over 55% in size
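Kinetic fluorescence helicase assay: unwinding of a quenched forked DNA duplex (100 nM final) with 2 mM ATP final raises red fluorescence (525/598 nm). Compounds sat 15 min at room temperature with 20 nM WRN beforehand.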
Pol eta inh: qHTS for Inhibitors of Polymerase Eta; DNA polymerase eta (Homo sapiens), Q9Y253; AID 588591, 2011; Potency, µM (doses to about 114 µM), inactives show at the top dose activity change, negative = inhibition, most hits filed as inhibitors; recombinant Pol eta, fluorescent DNA replication assay; hit rate 1.2% among 390,000; further: on the % scale 0 is the no-effect control and ±100 the full control effect
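Fluorescent replication assay: 50 nM final substrate added after a 15 min room-temperature compound preincubation with 10 nM enzyme. Signal taken at 0 min and again at 10 min.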
Pol kappa inh: qHTS for Inhibitors of Polymerase Kappa. DNA polymerase kappa (Homo sapiens), Q9UBT6. purified Pol kappa, fluorescent DNA synthesis assay, 10 min. Potency, µM (highest dose often 107 µM), for inactives: at the highest dose activity, negative = inhibition, usual class: inhibitors. hit rate 0.53% among 400,000. AID 588579, 2011; further: on the % scale 0 is the no-effect control and ±100 the full control effect
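Inhibition of 10 nM Pol kappa is measured by a fluorescent read-out at 0 and 10 min following addition of 50 nM substrate (final), with a 15-min room-temperature compound preincubation.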
FEN1 inh: qHTS Assay for the Inhibitors of Human Flap endonuclease 1 (FEN1); AID 588795, 2011; hit rate 0.35% among 390,000; Potency, µM (doses to about 114 µM), inactives show at the highest dose activity change, negative = inhibition, most hits filed as inhibitors; Recombinant FEN1 flap cleavage, fluorescence, 15 min; P39748; further: on the % scale 0 is the no-effect control and ±100 the full control effect; nearly all actives have a fitted effect of over 65% in size
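Read-out was taken twice, immediately and after 15 min, following addition of 50 nM substrate to 10 nM FEN1 that had sat with test compound for 15 min at room temperature. Curves came from a four-parameter Hill model.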
PGK validate: qHTS for inhibitors of Phosphogylcerate Kinase: Hit Validation Screen; TbPGK coupled GAPDH assay, Kinase-Glo luminescence; Potency, µM (highest dose often 57.5 µM), for inactives: top-dose activity change, negative = inhibition, most hits filed as inhibitors; shares compounds with Pol kappa inh; AID 686980, 2013; hit rate 79% among 500; further: on the % scale 0 is the no-effect control and ±100 the full control effect; nearly all actives have a fitted effect of over 65% in size
Pol iota confirm: qHTS for Inhibitors of Polymerase Iota: Confirmatory Assay for Cherry-picked Compounds; Pol iota primer extension, TAMRA/BHQ fluorescence; Potency, µM, hits mostly inhibitors; shares compounds with Pol kappa inh; hit rate 77% among 1,500
* marks the source's active call; other numbers are inactive results; ? = inconclusive; · = not tested or not shown; [ ] = dose if it differs, or a comment. Shown are actives, neighbours in structure and some others; about 2.4% of the full set was active somewhere. The call rests on the fitted dose curve; in most records, active means well fitted curve in the direction sought with a large enough effect; inconclusive means small, poorly fitted or top-dose-only effect, or another doubt; inactive means no such curve, though single readings can be large; an effect the other way counts as inactive or inconclusive. Potency means the concentration at half of the fitted maximal effect.

SMILES	Pol iota inh	Pol beta inh	WRN inhibitor	Pol eta inh	Pol kappa inh	FEN1 inh	PGK validate	others
N#C/C(=C/c1ccco1)c1nc2ccccc2s1	20%	-11%	-1%	-15%	-10%	-1%	·
O=C1C2C3C=CC(CC3)C2C(=O)N1c1nccs1 (stereo not drawn)	16µM*	22µM*	40µM*	?	18µM*	-23%	·	Pol iota confirm=75*
Cc1cc(=O)n2c(C(=O)Nc3ccc(Br)cc3)c(C(=O)Nc3ccccc3)sc2n1	9%	4%	·	-1%	6%	-1%	·
O=C(c1ccc(-c2cccc([N+](=O)[O-])c2)o1)N1CCN(c2ccc([N+](=O)[O-])cc2)CC1	21%	·	-7%	-4%	-7%	-11%	·
Cc1cccc(Cc2c(C)nc3nc(SCc4ccccc4F)nn3c2C)c1	8%	3%	·	-26%	-5%[60.1 µM]	0%	·
CCOc1ccc(OCC(=O)Nc2nccs2)cc1	-1%	0%	-6%	-14%	4%	-3%	13µM*
Cc1csc(N=Nc2ccc(N(C)C)cc2)[n+]1[O-]	·	·	-32%	?	·	·	13µM*
O=C(COc1ncnc2ccccc12)N1CCN(C(=O)c2ccco2)CC1	7%	-1%	11%	-13%	-3%	1%	·
COc1cc(Cn2c(=O)sc3ccccc32)ccc1OCCC(C)C	28%	-12%	·	-20%	-12%	-18%	·
COc1cccc(/C=N/Nc2ncccc2[N+](=O)[O-])c1OC	38%	-22%	-5%	-8%	-9%	1%	16µM*
CCCCC[C@H](O)/C=C/[C@@H]1[C@@H](C/C=C\CCCC(=O)OC)[C@@H](O)C[C@H]1O	1.3µM*	24%	12%	?	-10%	?	4%
COc1ccc(C(C)=O)cc1COc1ccccc1[N+](=O)[O-]	7%	-24%	2%	0%	-9%	-8%	·
COc1ccc2nc(NC(=O)c3ccoc3C)sc2c1	-10%[58.9 µM]	-1%	7%	5%	-10%	-10%	10µM*
CCOc1ccccc1NC(=O)CN(C)S(=O)(=O)c1ccc2[nH]c(=O)oc2c1	1%	-1%	4%	-15%	-3%	-7%	·
Cc1c(C)c2cc(Cl)c(O)c(CN(C)C)c2oc1=O	0%	6%	-1%	-1%	-8%	3%	·
O=C(N/N=C/c1oc(O)c2ccccc12)c1ccccc1O	-14%	20%	-8%	-3%	-22%	-11%	·
O=C(O)C1CC=CCC1C(=O)Nc1ccc(F)c(F)c1 (stereo not drawn)	10%	59%	-3%	3%	-12%	-11%	·
O=C(COc1ccc(/C=N/NC(=O)c2ccc(O)cc2)cc1)Nc1cccc([N+](=O)[O-])c1	?	10µM*	?	14µM*	?	?	12µM*	Pol iota confirm=?
CC(C)NC(=O)COC(=O)c1ccccc1OCC(=O)Nc1ccc(Br)cc1	-23%	·	·	·	11%	-4%	·
Oc1cccc(O)c1	·	·	·	·	-2%[60.1 µM]	·	·
CCCCCCCCCCCCC/C=C/C(O)C(COP(=O)(O)OCCN)NC(=O)CCCCCCCCCCCCCCCCC (stereo not drawn)	·	·	·	·	13%[60.1 µM]	·	·
CCS(=O)(=O)N1CCCc2cc(C(=O)Nc3cc([N+](=O)[O-])ccc3C)ccc21	-20%	-1%	·	-8%	-14%	-20%	·
Cc1ccccc1C(=O)Nc1ccc2oc(-c3ccc(Cl)c(Cl)c3)nc2c1	-8%	-1%	·	-4%	-2%	-1%	·
Cc1ccc(CSc2oc(-c3ccco3)nc2S(=O)(=O)c2ccc(Cl)cc2)cc1	-21%	0%	·	3%	-1%	3%	·
O=C(COc1ccc(Cl)cc1Cl)Nc1ccccn1	-13%[58.9 µM]	2%	4%	1%	-6%	-2%	18µM*
SMILES	Pol iota inh	Pol beta inh	WRN inhibitor	Pol eta inh	Pol kappa inh	FEN1 inh	PGK validate	others
COc1ccc2[nH]c3c(C)c4ccncc4c(C)c3c2c1	3.5µM*	1.3µM*	?	?	50µM*	2.8µM*	·	Pol iota confirm=7.5*
Cc1ccc(NC(=O)CS(=O)CC(=O)Nc2ccc(N3CCOCC3)cc2)cc1Cl (stereo not drawn)	18µM*	25µM*	-35%	?	?	?	·	Pol iota confirm=?
NS(=O)(=O)c1ccc(NC(=O)/C=C/c2ccco2)cc1	18µM*	25µM*	?	20µM*	50µM*	-25%	8.2µM*
c1ccc(C2=NNC(=NC3CC3)SC2)cc1	?	11%	0%	-1%	-9%[60.1 µM]	-2%	16µM*
COc1c(N2CCN(C(=S)NCc3ccccc3)C(C)C2)c(F)cc2c(=O)c(C(=O)O)cn(C3CC3)c12 (stereo not drawn)	16µM*	28µM*	?	32µM*	?	?	·	Pol iota confirm=53*
O=C(O)c1cccc(NN=C2c3ccccc3-c3ccccc32)c1	43%	?	-21%	?	-9%	-31%	·
COc1cc2c(cc1OC)C1O[C@](CCCCN3C(=O)c4ccccc4C3=O)(C2)OC2=C1C(=O)CC(C)(C)C2	·	0%[22.9 µM]	·	·	·	·	·
